A selection: hits, their analogues and other compounds. The true share with any hit is near 3.1%.
PGE2 EP2 inh – inhibitors of human EP2 prostaglandin E2 receptor. hit rate 0.52% among 260,000. inhibition, % at 25 µM. C6 glioma cells expressing human EP2, cAMP TR-FRET; cells stimulated with saturating PGE2;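 active = percent inhibition above 40 after rounding to a whole number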;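 note: rat C6 glioma host cells with rolipram phosphodiesterase inhibitor present; the protocol text gives 20 µM as final concentration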
Target sequence (P43116 whole entry, looked up): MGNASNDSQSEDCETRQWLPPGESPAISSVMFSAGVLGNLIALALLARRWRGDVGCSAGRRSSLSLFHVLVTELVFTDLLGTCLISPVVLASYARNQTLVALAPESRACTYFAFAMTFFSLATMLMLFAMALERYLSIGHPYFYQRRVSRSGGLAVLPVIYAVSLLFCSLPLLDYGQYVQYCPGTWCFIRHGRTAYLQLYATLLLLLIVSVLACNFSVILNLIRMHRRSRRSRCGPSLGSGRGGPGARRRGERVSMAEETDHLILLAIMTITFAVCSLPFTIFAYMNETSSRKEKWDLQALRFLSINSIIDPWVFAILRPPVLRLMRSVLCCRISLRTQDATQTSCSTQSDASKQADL
EP2 modulator – modulates human prostaglandin E2 receptor EP2 signaling; P43116; EP2-expressing cells, cAMP HTRF FRET, PGE2 co-stimulation; induction, % at 25 µM; hit rate 0.83% among 260,000; AID 940;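 active = compounds whose cAMP rise, as percent of the full-agonist control response, exceeds 60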;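 note: rat C6 glioma line stably carrying human EP2 under a CMV promoter; the protocol text gives 20 µM as final concentration; 100% = response of wells given 1 µM PGE2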
KCC2 mod – modulates chloride dependent transport by human KCC2 | KCC2 cells, thallium flux FluoZin-2 fluorescence | B-score of Tl+ flux slope (higher = more flux/activation; lower = inhibition) at 10 µM | Q9H2X9 | hit rate 2.2% among 190,000 | AID 1456;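 active = thallium flux slope and its plate-corrected score both differing from the plate sample mean at a set confidence after two filtering rounds, in either direction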;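 note: slope of fluorescence scaled to starting intensity during 10 to 20 s after thallium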
S1P3 antagonist – S1P3 (human) receptor antagonism. Q99500. hit rate 0.27% among 170,000. CHO S1P3 NFAT-BLA reporter, FRET fluorescence, antagonist mode. inhibition, % at 4.98 µM;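 active = inhibition above the plate cutoff, the mean inhibition of test wells on that plate plus 3 SD, cut at about 28% in these data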;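 note: cells challenged with S1P at its EC80 of 0.8 µM; blue over green emission ratio from cleaved BLA substrate after 4 h stimulation; 0% = S1P-stimulated wells and 100% = unstimulated DMSO-only wells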
Starred values were filed as active, the others as inactive; nt = no result shown; + = active, no number; ! = not confirmed by another sample.

SMILES | PGE2 EP2 inh | EP2 modulator | KCC2 mod | S1P3 antagonist
COc1ccc(/C=c2\s/c(=C/C(=O)c3ccc(C)cc3)[nH]c2=O)cc1OC | 1 | 1 | 0.62 | 3
Cc1cc(=O)cc(C)n1-c1ccc(Br)cc1 | 5 | 23 | 1.2 | -11
COc1ccc(N=C2NN=C(c3ccc4c(c3)OCCO4)CS2)cc1 | 41* | -2 | 0.059 | nt
c1ccc(B2OC[C@@H]3OB(c4ccccc4)O[C@H]([C@@H]4COB(c5ccccc5)O4)[C@H]3O2)cc1 | 41* | 13 | nt | nt
C=CCn1c(=S)[nH]c2ccccc2c1=O | 14 | 5 | nt | nt
COc1cc(C(=O)Nc2nnn(C)n2)cc(OC)c1OC | 9 | -5 | nt | nt
CC1(C)O[C@@H]2C[C@H]3[C@@H]4CCC5=CC(=O)C=C[C@]5(C)[C@@]4(F)[C@@H](O)C[C@]3(C)[C@]2(C(=O)CO)O1 | 18 | 6 | 0.53 | -30
O=C(c1cn(C[C@@H]2CCCN(C(=O)c3cccs3)C2)nn1)N1CCOCC1 | 7 | -16 | nt | nt
COc1cc(C(=O)Nc2nnc(C3CCCC3)s2)cc(OC)c1OC | 18 | -15 | nt | nt
O=C(O)CCCn1cc(NC(=O)c2cc(F)c(F)cc2Cl)cn1 | 11 | 61* | 0.35 | 3
Cc1nn(C)cc1S(=O)(=O)NCC(c1ccccc1Cl)N(C)C (configuration not stated) | 5 | -41 | nt | nt
O=C(N/N=C/c1ccccn1)c1ccc(Br)cc1 | 4 | -11 | 4.2* | -12
N#C/C(=C(/O)CN1CCCC1)c1nc(-c2ccccc2)cs1 | 7 | 8 | 0.17 | -6
Cn1c(=O)c2[nH]c(CCCCc3nc4ccccc4[nH]3)nc2n(C)c1=O | 41* | -1 | nt | nt
CC(=O)CSc1nc2ccccc2s1 | 9 | -21 | 1.3 | nt
CSc1nc(-c2ccccc2)nc(NC(=O)c2ccccc2)c1C(C)=O | 2 | -16 | -0.65 | 5
COc1cc(NC(=O)CSc2nnc3c(C)cc4cc(OC)ccc4n23)cc(OC)c1 | 8 | 1 | nt | nt
CCOc1ccc(S(=O)(=O)N2CCN(S(=O)(=O)c3ccc(OCC)cc3)C(C)C2)cc1 (configuration not stated) | 7 | 24 | 0.83 | 71*
COc1cc(C2SCCCCCCCCCCSC(c3ccc(O)c(OC)c3)SCCCCCCCCCCS2)ccc1O (configuration not stated) | 41* | 14 | nt | nt
Cc1cccc(CSc2nnc(-c3ccco3)o2)c1 | 11 | 13 | -0.098 | -4
O=C(Cc1n[nH]c(=O)c2ccccc12)OCC(=O)N(Cc1ccccc1)Cc1ccccc1 | 8 | 63* | -2.5 | -6
CCn1c(=S)[nH]c2c1c(=O)[nH]c(=O)n2C | 6 | -10 | nt | nt
CC(=O)NCCNc1nc2c(c(=O)n(C)c(=O)n2C)n1Cc1ccc(Cl)cc1Cl | 15 | 24 | nt | nt
CC1CCN(c2ccc(N)c3nonc23)CC1 | 11 | -27 | nt | nt
O=C(Nc1nnc(C2=COCCO2)o1)c1ccc(S(=O)(=O)N2CCOCC2)cc1 | 1 | 29 | -0.1 | 5
SMILES | PGE2 EP2 inh | EP2 modulator | KCC2 mod | S1P3 antagonist
O=c1c(-c2ccc(Cl)cc2)[n+]([O-])c2ccccc2n1O | 16 | 38 | 9.6* | nt
Cc1n[nH]c(C)c1CCCOc1ccccc1 | 16 | 6 | nt | nt
O=C(Nc1ccccc1Cl)c1ccccc1Cc1ccccc1 | 0 | 64* | -0.38 | 13
C[C@@]12CC[C@@H]3[C@H](CCC4=CC(=O)CC[C@]43C)[C@H]1CC[C@H]2C(=O)COS(=O)(=O)c1ccc(Br)cc1 | 44* | 17 | nt | nt
COc1ccc(C(=O)N/N=C/c2ccc3cccc(OCc4ccccc4)c3n2)cc1 | 12 | 3 | 4.1* | nt
O=C(NCc1ccccc1F)C1CCN(C(=O)NCc2ccccc2)CC1 | 5 | 10 | -0.35 | 68*
OC(CN1CCC2(CC1)CC(O)c1ccc3ccccc3c1O2)c1ccc(Cl)cc1 (configuration not stated) | 50* | -86 | nt | nt
Cc1ccsc1-c1n[nH]c(=S)n1CC(C)C | 10 | 5 | 0.018 | -9
Cc1cccc(Nc2nc(NCc3ccco3)c3ccccc3n2)c1 | 35 | -91 | 0.47 | 7
COc1ccc2c(c1)c(CC(=O)O)c(C)n2Cc1ccc(F)cc1 | 8 | 17 | nt | nt
O=C1/C(=C\c2ccccc2)[C@@H](NC2CCCCC2)c2ccccc21 | 58* | -2 | nt | nt
C[C@@H](Cn1nnc2ccccc21)NC(=O)CCn1c(=O)oc2ccccc21 | 11 | -10 | nt | nt
C=C(C)Cn1c(SCCC)nc2ccccc2c1=O | 14 | 94* | nt | nt
COc1ccc(NC(=O)N(C2CCCCC2)C(C)c2ccco2)c(OC)c1 (configuration not stated) | 7 | 61* | -0.36 | -23
Nc1ccn([C@H]2O[C@H](COC(=O)C34CC5CC(CC(C5)C3)C4)[C@@H](O)[C@@H]2O)c(=O)n1 | 51* | 2 | nt | nt
CN1CCN(C(=S)NC(=O)c2ccc(S(=O)(=O)N3CCOCC3)cc2)CC1 | 4 | 12 | 0.013 | -20
NCc1c(O)ccc2ccccc12 | 8 | -27 | 0.32 | -4
CCN(CC)S(=O)(=O)c1ccc(OC)c(NC(=O)COc2ccc3c(C)cc(=O)oc3c2)c1 | 67* | 10 | -1.3 | -22
N#Cc1c(-c2ccccc2)nc(SCC(=O)Nc2ccccc2)[nH]c1=O | 28 | 33 | -4.8* | 2
Cc1nn(CC(=O)N2C(C)CCCC2C)c(=O)c2cc3occc3n12 (configuration not stated) | nt | -3 | nt | nt
CCn1c(SC(C)C(C)=O)nc2c1c(=O)n(C)c(=O)n2C (configuration not stated) | 11 | 7 | nt | nt
CCOC(=O)c1cccc(NC(=O)CSc2nnnn2-c2ccccc2OC)c1 | 18 | -40 | nt | nt
COc1ccc2nc(-n3c(O)c(C4=c5ccccc5=NC4=O)[nH]c3=S)sc2c1 | 7 | -8 | 0.01 | -1
O=C(CN1C(=O)c2cccc3cccc1c23)Nc1ccccc1C(=O)NC1CCCCC1 | 10 | 76* | nt | nt
CCN(CC)c1ccc2nc3ccccc3[n+](CC)c2c1 | + | -294 | nt | nt
SMILES | PGE2 EP2 inh | EP2 modulator | KCC2 mod | S1P3 antagonist
Fc1ccc(-c2cc3nc4c(c(N5CCOCC5)n3n2)CCCC4)cc1 | 8 | 74*! | nt | 25
C=CCc1cc(C)ccc1OCCOCCC(C(=O)OCC)C(=O)OCC | 13 | 62* | -0.66 | 2
CN(C)c1ccc(C(=C2C=CC(=[N+](C)C)C=C2)c2ccccc2)cc1 | 81* | 11 | nt | nt
CSc1ccccc1NC(=O)CSCc1ccc(C)cc1 | 10 | 33 | -3.9* | nt
O=C(CSc1nnc(CNc2ccc(F)cc2)o1)N1CCN(C(=O)c2ccco2)CC1 | 1 | 10 | -0.63 | -1
O=c1c(O)c(-c2ccccc2)oc2ccccc12 | 112* | -22 | nt | nt
Nc1c(C(=O)O)sc2nc(-c3ccccc3)cc(-c3ccccc3)c12 | 10 | 47 | 0.42 | -15
Oc1cccc(Nc2nc(-c3ccc(O)c(O)c3)cs2)c1 | 36 | -98 | nt | nt
